Reference: PubChem BioAssay (NCI)
Several values for one entry are separate records, joined by “and”; a condition that tells them apart may be missing. Equal values may be shown once. This is part of a sample that, as a whole, favours compounds with a hit. Of some 83,000 tested, about 20% had one in any assay.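 Values shown are percent growth following 48 h exposure of cells in 96-well plates to a single concentration of compound; below 10 was considered active.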 Values without a mark were called inactive. Activity calls are given as the source filed them.

How the values were obtained:
Assay in all cases: NCI-60 one-dose screen, 48 h (100 = growth as untreated, 0 = no growth, -100 = all killed)
Details in all cases: 10 µM unless noted
[1] = system: NCI-H23 lung
[2] = system: NCI-H226 lung
[3] = system: NCI-H322M lung
[4] = system: HOP-62 NSCLC
[5] = system: NCI-H460 lung
[6] = system: HOP-92 NSCLC
[7] = system: NCI-H522 lung
[8] = system: 786-0 renal
[9] = system: COLO 205 colon
[10] = system: K-562 leukemia
[11] = system: MDA-MB-231 breast
[12] = system: RXF 393 renal
[13] = system: SF-295 CNS
[14] = system: SF-539 CNS
[15] = system: UACC-257 melanoma
[16] = system: M14 melanoma
[17] = system: A549/ATCC NSCLC
[18] = system: DU-145 prostate
[19] = system: MALME-3M melanoma
[20] = system: SF-268 CNS

Compound	growth [1]	growth [2]	growth [3]	growth [4]	growth [5]	growth [6]	growth [7]	growth [8]	growth [9]	growth [10]	growth [11]	growth [12]	growth [13]	growth [14]	growth [15]	growth [16]	growth [17]	growth [18]	growth [19]	growth [20]
O=[N+]([O-])c1cc(Br)c(O)c(Br)c1	101%	93.5%	105%	96.9%	107%	95.8%	92.7%	102%	112%	123%	103%	90.2%	100%	108%	95.4%	111%				
O=[N+]([O-])c1cc(Cl)c(Cl)cc1Cl	105% and 107%	114% and 108%	116% and 123%	112% and 107%	110% and 108%		134% and 110%	111% and 112%	117% and 106%	114% and 110%	99.7% and 124%	142% and 111%	97.8% and 112%	82.4% and 102%	80.1% and 111%	102% and 114%	88.7% and 111%	111% and 121%	115% and 126%	105% and 114%
O=C(NC1=NCC[Se]1)c1ccccc1O	65.6%	62.9%	49.4%	39%	16.2%		60.9%	94.7%	124%	50.7%	69.3%	44%	95.4%	52.9%	55.3%	42%	56.8%	61.1%	-22.9% (active)	43.3%
C[C@]12CCC(=O)C[C@@H]1CC[C@@H]1[C@@H]2CC[C@]2(C)[C@@H](OC(=O)N(CCCl)N=O)CC[C@@H]12	29.5%	45.8%	49.3%	23.9%	-64% (active)		22.3%	14.2%		10.7%	69.6%	32.7%	-29.6% (active)	-28.5% (active)	57.5%	17.7%	28.2%	-53.4% (active)	57.2%	12.7%
O=C1c2ccccc2C(=O)N1N1CC1c1ccccc1 (stereo unspecified)	96.3%	102%	92.5%	111%	111%		85.9%	98.9%	101%	97.7%	118%	107%	104%	102%	101%	100%	98.8%	109%	91.9%	104%
C[N+]1(C)CCCC1c1cccnc1 (stereo unspecified)	101%	98.3%	104%	101%	108%		102%	91%		99.3%	109%	102%	100%	107%	96.9%	97.5%	95.9%	110%	92.1%	108%
CC[C@H](C)[C@H](NC(=O)[C@H]1CCCCN1C)C(=O)N(C)[C@H](C[C@@H](OC(C)=O)c1nc(C(=O)NC23C4C5C2C2C3C4C52C(=O)OC)cs1)C(C)C (stereo partly specified)	18.6%	14.3%	48.3%	21.5%	12.6%		-16.1% (active)	13.7%	-42.8% (active)	6.1% (active)	20.3%	34.2%	6.06% (active)	-11.4% (active)	46.4%	10.2%	7.26% (active)	-7.13% (active)	56.9%	24.9%
O=C(O)C(Br)CBr (stereo unspecified)	99.2%	103%	92.5%	101%	102%		75.9%	96.4%	111%	104%	126%		98.1%	98.5%	97.7%	90.2%	97.6%	106%		103%
ClC1OC(Cl)(Cl)C(Cl)(Cl)OC1(Cl)Cl (stereo unspecified)	98.6%	94.7%	100%	104%	128%		89.4%	109%	110%	98.1%	105%	110%	109%	91%	99.5%	98.1%		114%	97.5%	108%
O=C(O)CNCP(=O)(O)O	107%	103%	106%	109%	119%		98.2%	106%	119%	101%	117%	121%	107%	115%	107%	101%	102%	121%		113%
ClCc1ccc(Cl)c(Cl)c1	102%	93.7%	98.3%	111%	103%		94.2%	95.4%	116%	107%	108%		94.4%	99.6%	98.3%	95.3%	107%	106%	83%	101%
Cc1ccc(C(=O)O[C@H](C(=O)O)[C@H](OC(=O)c2ccc(C)cc2)C(=O)O)cc1	102%	104%	104%	110%	115%		119%	101%	108%	89.9%		115%	118%	102%	94%	100%	103%	110%	107%	105%
Cc1cc(Br)c([N+](=O)[O-])cc1[N+](=O)[O-]	98.6%	95.5%	132%	100%	97.5%		-28% (active)	103%	72.9%	75%	97.8%	103%	114%	97.9%	98.7%	96.2%	101%	89.4%	128%	97.2%
O=C/C=C/c1ccco1	101%	107%	111%	94.7%	111%		92%	100%	115%	88.8%	99.4%	119%	99.9%	100%		102%	85.6%	108%	98.8%	102%
O=C1CCCCC1CN1CCCCC1 (stereo unspecified)	99.6%	104%	94.6%	93%	101%		84.3%	106%		119%	116%	121%	97.2%	97%	96.2%	109%	94.9%	100%	86.2%	97.7%
CC(=O)Nc1nc2c(s1)C1=CC[C@H]3[C@@H]4CC[C@H](OC(C)=O)[C@@]4(C)CC[C@@H]3[C@@]1(C)CC2	69.7%	91.7%	75.2%	55.6%	64.1%		39.3%	32%	67.3%	35.1%	80.3%	7.7% (active)	29.4%	14%	79.2%	39.7%	54%	72.1%	66.5%	58.4%
